Assay outcomes from PubChem.
Hits are enriched below; roughly 6.8% of the tested compounds scored in any of these assays.
HCV NS3h FP = hepatitis C NS3 helicase inhibition, primary screen | inhibition, % at 100 µM | AID 687043 | actives 1.6% (n = 16,000) | NS3h Cy5-dT15 DNA binding, fluorescence polarization;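 active means inhibition above the average over every tested compound plus 3 SD, cut at about 40% in these data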
Cy5 interf NS3h = enhances or quenches Cy5 fluorescence in NS3h assay | Cy5-dT15 DNA with NS3h, fluorescence interference; actives lie on both sides; signal over control mean, under 1 quenches | fluorescence interference ratio at 100 µM | actives 6% (n = 16,000) | AID 720488;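 active means compound fluorescence over control fluorescence at most 0.8, a quencher, or at least a set upper limit, an enhancer; inactive means ratio between 0.8 and the set upper limit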
NS3h confirm = confirmation of hepatitis C virus NS3 helicase inhibitors. NS3h binding to Cy5-dT15 DNA, fluorescence polarization. shares compounds with HCV NS3h FP. actives 20% (n = 240). inhibition, % at 100 µM;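 active means percent inhibition of 50% or more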
SSB FP counter = counter-screen for HCV NS3 helicase inhibitors: E. coli SSB binding; AID 720486; shares compounds with HCV NS3h FP; actives 40% (n = 240); inhibition, % at 100 µM; E. coli SSB binding Cy5-dT15, fluorescence polarization;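 active means inhibition of at least 50%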;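 further: displacers lower Cy5 polarization so higher inhibition means more SSB displaced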
Target sequence (P0AGE0 whole entry, looked up): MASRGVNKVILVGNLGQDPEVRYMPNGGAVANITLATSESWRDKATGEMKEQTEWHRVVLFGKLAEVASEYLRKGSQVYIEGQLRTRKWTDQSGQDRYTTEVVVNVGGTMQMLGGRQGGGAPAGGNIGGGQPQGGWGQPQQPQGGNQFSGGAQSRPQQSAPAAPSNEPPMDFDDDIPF
Cy5 SSB interf = Cy5 fluorescence interference in NS3h counter-screen; shares compounds with HCV NS3h FP; Cy5-dT15/E. coli SSB fluorescence interference; actives lie on both sides; fluorescence interference ratio at 100 µM; actives 8% (n = 240); AID 720487;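 active means fluorescence interference ratio at or above 1.2, signal boosting, or at or below 0.8, signal quenching; inactive means ratio between 0.8 and 1.2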;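 further: ratio of compound well signal to mean negative control signal so 1 means no effect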
Cy5 interf conf = Cy5 fluorescence interference, confirmation counter-screen. shares compounds with HCV NS3h FP. Cy5-dT15 DNA/NS3h fluorescence interference counterscreen. fluorescence interference ratio at 100 µM, hits read low. actives 44% (n = 240). AID 720489;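 active means fluorescence interference ratio at or below 0.8 quencher or at or above a set limitenhancer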;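 further: ratio of compound fluorescence to mean of negative controls so 1 means no interference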
An asterisk follows results filed as active; nt = not tested or not shown.

SMILES	HCV NS3h FP	Cy5 interf NS3h	NS3h confirm	SSB FP counter	Cy5 SSB interf	Cy5 interf conf
O=C(NC(=S)Nc1ccc2oc(-c3ccc(Cl)cc3)nc2c1)c1ccccc1	17	0.99	nt	nt	nt	nt
Cc1cc(C=C2C(=O)N(C)C(=O)N(C)C2=O)c(C)n1C	-10	1.1	nt	nt	nt	nt
CC(C)C(=O)Nc1ccc(Br)c(NC(=O)c2ccccc2)c1	4	1	nt	nt	nt	nt
O=C(C(C(=O)N1CCOCC1)C12CC3CC(CC(C3)C1)C2)N1CCOCC1	0	1.1	nt	nt	nt	nt
CC(=O)c1cccc(N2C(=O)C3C(C2=O)C2(C)c4ccccc4C3(C)c3ccccc32)c1 (centres undefined)	9	1.1	nt	nt	nt	nt
Cc1[nH]c2ccccc2c1/C=N\NC(=O)c1cccc([N+](=O)[O-])c1	-2	0.63*	nt	nt	nt	nt
Cc1ccc(C(=O)NCCC(C)C)cc1[N+](=O)[O-]	1	0.95	nt	nt	nt	nt
Cc1ccc([N+](=O)[O-])cc1N1C(=O)C2C3C=CC(CC3)C2C1=O (centres undefined)	18	0.88	nt	nt	nt	nt
CCOC(=O)C1=C(C)N=c2s/c(=C\c3ccc(N(CC)CC)o3)c(=O)n2C1c1ccc(OC)c(OC)c1 (centres undefined)	12	0.99	nt	nt	nt	nt
O=C1C(Cl)=CC(=NS(=O)(=O)c2ccc(Cl)cc2)C(Cl)=C1Cl	85*	0.98	55*	81*	0.77*	0.82
O=C1NC(=O)C(=Cc2cccc(OCc3ccc(Cl)cc3Cl)c2)C(=O)N1	38	1	23	17	1	0.74*
COC(=O)CN(Cc1ccccc1)S(=O)(=O)c1ccc(NC(C)=O)cc1	-2	1	nt	nt	nt	nt
CSc1ccccc1NC(=O)/C=C/C(=O)O	-5	1.1	nt	nt	nt	nt
O=C(Nc1nc2ccccc2n1Cc1ccc(Cl)cc1)c1ccc(Cl)cc1	-2	1.1	nt	nt	nt	nt
CSc1ccc(S(=O)(=O)N(CC(=O)Nc2ccc(C)cc2C)c2ccc(C)cc2)cc1	8	1	nt	nt	nt	nt
COc1ccc(C(=O)N/C(=C/c2ccc(OCCOc3ccccc3OC)cc2)C(=O)NCC2CCCO2)cc1 (centres undefined)	12	0.94	nt	nt	nt	nt
CCOc1cc(/C=C2\C(=O)NN(c3ccc(Cl)c(Cl)c3)C2=O)ccc1OC(C)=O	38	0.84	29	11	0.88	0.87
O=C(O)CCC(=O)Nc1ccc(S(=O)(=O)N2CCCCCC2)cc1	-6	0.95	nt	nt	nt	nt
O=c1oc2ccccc2c(O)c1C=C1C=Nc2ccccc21	46*	1	31	39	0.91	0.96
COc1ccc(C(=O)NCC(C)c2ccccc2)cc1OC (centres undefined)	10	1.1	nt	nt	nt	nt
O=C(Nc1ccccc1C(=O)Nc1ccc(Br)cc1)c1ccco1	15	1	nt	nt	nt	nt
Cc1ccc(OCC(=O)Nc2ccc(C)cc2[N+](=O)[O-])cc1	19	1	nt	nt	nt	nt
Cc1cccc(N2C(=O)NC(=O)/C(=C\c3cc(Br)c(O)c([N+](=O)[O-])c3)C2=O)c1	32	0.99	32	62*	0.93	0.75*
O=C(NCCc1ccccc1)c1nn2c(c1Cl)NC(c1ccc(Cl)cc1)CC2C(F)(F)F (centres undefined)	-1	0.92	nt	nt	nt	nt
CCOC(=O)c1[nH]c(=O)[nH]c1CSc1ccccn1	44*	1	1	14	0.93	0.9
SMILES	HCV NS3h FP	Cy5 interf NS3h	NS3h confirm	SSB FP counter	Cy5 SSB interf	Cy5 interf conf
CN(C)CCCNC(=O)c1c(Cl)cccc1Cl	7	1.1	nt	nt	nt	nt
Cc1ccc(-c2nnc(SCC(=O)Nc3ccc(F)cc3)o2)cc1	62*	0.87	40	32	1	0.85
Cn1c(/C=C/c2ccco2)nc2ccccc21	4	0.97	nt	nt	nt	nt
Cc1cccc(C)c1OCC(=O)Nc1ccc(-c2nc3ccccc3[nH]2)cc1	30	0.95	nt	nt	nt	nt
S=c1nc(COc2ccc(Cl)cc2Cl)[nH][nH]1	9	0.99	nt	nt	nt	nt
CS(=O)(=O)N1CCN(C(=O)COc2ccccc2)CC1	5	1.1	nt	nt	nt	nt
COc1ccc2nc(N=C(N)NC(=O)Cc3ccc(Cl)cc3)nc(C)c2c1	-3	1	nt	nt	nt	nt
CCOc1ccccc1NC(=O)CN(c1ccc(C)cc1)S(=O)(=O)c1ccc(OC)c(OC)c1	15	0.97	nt	nt	nt	nt
Cc1cc(/C=C2\C(=O)NC(=O)N(c3cccc(F)c3)C2=O)c(C)n1C	7	1.1	nt	nt	nt	nt
COc1cc(/C=C2/SC(=S)NC2=O)ccc1OC(=O)c1ccccc1Br	42*	1.1	8	2	1	0.78*
CC(=O)N(C)C1=C(Cl)C(=O)c2ccccc2C1=O	90*	0.85	85*	0	0.97	0.97
COc1ccc(N(CC(O)CN(Cc2ccccc2)Cc2ccccc2)S(=O)(=O)c2ccc(C)cc2)cc1 (centres undefined)	10	0.96	nt	nt	nt	nt
C=CCn1c(SCC(=O)O)nnc1-c1ccc(OC)cc1	-4	1	nt	nt	nt	nt
COc1cc(OC)c(OC)cc1/C=N\N=C(\N)c1nonc1N	4	0.92	nt	nt	nt	nt
O=C1/C(=C/c2cccc([N+](=O)[O-])c2)SC(=S)N1c1ccc(O)cc1	2	0.93	nt	nt	nt	nt
Cc1cc(C(=O)O)ccc1-n1c(C)ccc1C	101*	1.4*	100*	108*	0.93	0.98
O=C1C(=O)N(c2nc3ccccc3s2)C(c2ccccc2Cl)C1=C(O)c1ccccc1 (centres undefined)	39	1	-4	-2	1	0.76*
Cc1ccc(C)n1-c1ccc(C(=O)O)c(O)c1	90*	1.3*	101*	99*	0.92	0.98
O=C1NC(=Nc2cccnc2)S/C1=C\c1ccc(F)cc1	-3	1	nt	nt	nt	nt
O=C(c1cc2nc(-c3cccs3)cc(C(F)(F)F)n2n1)N1CCc2ccccc2C1	13	0.96	nt	nt	nt	nt
N#Cc1ccccc1OCC(=O)N/N=C\C=C\c1ccc([N+](=O)[O-])cc1	26	0.58*	nt	nt	nt	nt
Cc1ccnc(NS(=O)(=O)c2ccc(F)cc2)c1	0	0.96	nt	nt	nt	nt
COc1ccc(Br)cc1/C=C/C(=O)N1CCN(c2ccc([N+](=O)[O-])cc2)CC1	11	1.1	nt	nt	nt	nt
c1ccc2c(c1)ccc1nc(-c3ccc4c(c3)OCO4)c3c(c12)CCC3	0	1	nt	nt	nt	nt
Cc1ccccc1-n1c(O)c(C=C2C=CC=N2)c(=O)[nH]c1=S	63*	0.75*	58*	140*	0.72*	0.74*
SMILES	HCV NS3h FP	Cy5 interf NS3h	NS3h confirm	SSB FP counter	Cy5 SSB interf	Cy5 interf conf
COc1cc2c(cc1OC)C(C)N(C(=O)C1(c3ccccc3)CCCC1)CC2 (centres undefined)	1	0.94	nt	nt	nt	nt
COc1cc(/C=C2/SC(=S)N(C)C2=O)cc(Cl)c1OCc1ccccc1Cl	-7	0.96	nt	nt	nt	nt
Cc1c(Cl)cccc1NC(=O)c1cc2nc(-c3cccs3)cc(C(F)(F)F)n2n1	-10	1.1	nt	nt	nt	nt
CCC(C)c1ccc(NC(=O)c2ccc3c(c2)OCCO3)c(O)c1 (centres undefined)	9	0.96	nt	nt	nt	nt
Cc1ccc(N(CC(N)=O)S(=O)(=O)c2ccccc2)c(C)c1	-16	1.1	nt	nt	nt	nt
COc1ccc2occ(C(=O)c3ccccc3Cl)c(=O)c2c1	57*	1	26	8	0.99	0.88
NC(=O)CN(c1cccc([N+](=O)[O-])c1)S(=O)(=O)c1ccccc1	10	0.98	nt	nt	nt	nt
CN1C(=O)C(=O)N(CC(=O)NCc2ccco2)C1=O	74*	0.75*	28	14	0.77*	0.84
O=C(COc1ccc(Cl)cc1)Nc1ccc(I)cc1Cl	-1	1.2*	nt	nt	nt	nt
O=C(c1ccco1)n1nnc2ccccc21	10	0.92	nt	nt	nt	nt
